Bioassay records deposited in PubChem BioAssay by National Center for Advancing Translational Sciences (NCATS).
RE007 growth inh: qHTS Assay for Inhibitors of the HIV-1 protein Vpr | Potency, µM (doses to about 92.2 µM), hits mostly inhibitors | S. pombe RE007 Vpr strain, BacTiter-Glo ATP luminescence, 24 h | 0.21% of 360,000 active; active = well fitted falling curve with a large enough effect; inconclusive = small, poorly fitted or top-dose-only effect; inactive = no such curve, though single readings can be large or run the other way; note: nearly all actives have a fitted effect of over 50% in size
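Fission yeast RE007 carrying one integrated HIV-1 vpr copy, seeded at OD 0.01 in PMG+AL medium with 23 nL pinned compound. Grown 24 h at 30 degrees; viability read by BacTiter-Glo luminescence after 5 min.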
FMDV antiviral: High Throughput Screening for Foot and Mouth Disease Virus Antivirals; 1.2% of 410,000 active; Potency, µM (highest dose often 57.9 µM), usual class: inhibitors; AID 1159524, 2015; FMDV antiviral cell-based qHTS; calls by dose curve; tested in HEK293T cells; note: read-out not given here; nearly all actives have a fitted effect of over 45% in size
Marburg entry inh: qHTS for inhibitors of binding or entry into cells for Marburg Virus. Marburg virus pseudotyped entry inhibition, cell reporter. Potency, µM (doses to about 37.8 µM), hits mostly inhibitors. 1.8% of 300,000 active. AID 540276, 2011; calls by dose curve; tested in HEK293 cells
LASV entry inh: qHTS for Inhibitors of binding or entry into cells for Lassa Virus | Potency, µM (series often up to 37.9 µM), usual class: inhibitors | Lassa virus pseudotype entry inhibition, cell reporter | 1.2% of 300,000 active; calls by dose curve; tested in HEK293 cells; note: nearly all actives have a fitted effect of over 50% in size
Sm TGR inh: qHTS Assay for the Inhibitors of Schistosoma Mansoni Peroxiredoxins. purified TGR, DTNB reduction, TNB absorbance 405 nm. Potency, µM (doses to about 114 µM), most hits filed as inhibitors. 3% of 360,000 active; note: nearly all actives have a fitted effect of over 60% in size
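TGR 20 nM + NADPH 100 uM (dispensed conc.), cpd preinc 15 min RT; start with NADPH (500 uM addition) then DTNB (15 mM addition). Kinetic TNB absorbance, 405 nm filter. Four-parameter Hill fit across titration.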
HCV inhibitor: qHTS Assay for Inhibitors of Hepatitis C Virus (HCV); Huh7.5.1 HCVcc-Cre infection, luciferase reporter, 44 h; Potency, µM (highest dose often 41.8 µM), actives largely listed as inhibitors; 3.4% of 340,000 active; AID 651820, 2012
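Infectious HCV cell culture screen: compound-treated cells (1,000/well, pre-plated 4 h) are infected with HCVcc-Cre at roughly 0.5 moi and grown 44 h. Infection is quantified by luciferase signal after 15 min substrate incubation at room temperature.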
A number is an active result. Hits are enriched below; roughly 7.2% of the tested compounds scored in any of these assays. Unless noted, calls come from the whole dose curve; as a rule, active = well fitted curve in the direction sought with a large enough effect; inconclusive = small, poorly fitted or top-dose-only effect, or another doubt; inactive = no such curve, though single readings can be large; an effect the other way counts as inactive or inconclusive.

Results for CCN(CC(=O)Nc1cc(Cl)ccc1C)C(=O)C1COc2ccccc2O1 (stereo unspecified) ?
RE007 growth inh: inactive; FMDV antiviral: inactive; Sm TGR inh: 20µM; HCV inhibitor: inactive

How did Cc1ccnc(NC(=O)CCC(=O)c2cccs2)c1 do in these assays?
RE007 growth inh: inconclusive; FMDV antiviral: 14µM; Marburg entry inh: inconclusive; LASV entry inh: inconclusive; Sm TGR inh: inconclusive; HCV inhibitor: inactive

What do the screens show for `COc1cc(CNCCN(C)C)c(Br)cc1OCC(=O)NCc1ccccc1`?
RE007 growth inh: inactive; FMDV antiviral: inactive; Marburg entry inh: inactive; LASV entry inh: inactive; Sm TGR inh: inactive; HCV inhibitor: inactive

How did COc1cc(/C=N/N2C(C)CCCC2C)cc(Br)c1O (stereo unspecified) do in these assays?
RE007 growth inh: inactive; FMDV antiviral: inactive; Marburg entry inh: inactive; LASV entry inh: inconclusive; Sm TGR inh: inactive; HCV inhibitor: inactive

What do the screens show for `COc1ccc(-c2cc(-c3ccccc3)c(C#N)c(S(C)=O)n2)cc1` (stereo unspecified)?
RE007 growth inh: inactive; FMDV antiviral: inconclusive; Marburg entry inh: inconclusive; LASV entry inh: inconclusive; Sm TGR inh: inactive; HCV inhibitor: 22µM

What do the screens show for `NC(=O)C1CN(S(=O)(=O)c2ccc(Cl)cc2F)c2ccccc2O1` (stereo unspecified)?
RE007 growth inh: inactive; FMDV antiviral: inactive; Marburg entry inh: inconclusive; LASV entry inh: inactive; Sm TGR inh: 40µM; HCV inhibitor: inactive

Results for CCCNC(=O)OC[C@H]1O[C@H](CCON=C2C[C@@H](O)[C@@H](O)[C@@H]3[C@H]4C(=O)N(CC)C(=O)[C@@H]4CC[C@H]23)C=C[C@H]1Oc1ccc(OC)cc1 ?
Marburg entry inh: inactive
